LASV entry inh: blocks Lassa virus binding or cell entry; Lassa virus pseudotyped entry inhibition, cell-based qHTS; Potency, µM (series often up to 49.2 µM), for the others: top-dose activity change, negative = inhibition, hits mostly inhibitors; 18,000 compounds, 4.1% hits; AID 720533
MARV entry inh: blocks Marburg virus binding or cell entry. Marburg virus pseudotype entry/binding inhibition, cell-based. Potency, µM (doses to about 49.2 µM), without a hit: at the top dose activity change, negative = inhibition, usual class: inhibitors. 18,000 compounds, 6.5% hits
Numbers without * were called inactive; ? = inconclusive; · = no result given; ! = a repeat was not active; [ ] = dose if it differs, or a comment. In the library only some 8% were active in any assay of this set; here they are far more common. The call rests on the fitted dose curve; tested in HEK293 cells. On the % scale 0 is the no-effect control and ±100 the full control effect; potency means the concentration at half of the fitted maximal effect.

SMILES	LASV entry inh	MARV entry inh
Cc1cccc(CNC(=O)c2cnn(-c3nccc(-c4cc(C)sc4C)n3)c2C)n1	-20.3%	-8.4%
O=S1(=O)CCSCCN1Cc1ccc(Br)cc1	16.7%	5.9%
O=C(Nc1cccc(C(=O)Nc2ccc(S(=O)(=O)O)c3cc(S(=O)(=O)O)cc(S(=O)(=O)O)c23)c1)Nc1cccc(C(=O)Nc2ccc(S(=O)(=O)O)c3cc(S(=O)(=O)O)cc(S(=O)(=O)O)c23)c1	-27.8%	31.6µM*!
COC(=O)/C=C/C(=O)N[C@@H]1CC[C@@]2(O)[C@H]3Cc4ccc(O)c5c4[C@@]2(CCN3CC2CC2)[C@H]1O5	28.2µM*	10µM*
O=C(Nc1ccc(O)c2c(=O)cc(-c3ccccc3Cl)oc12)c1ccc(Cl)cc1Cl	-8.2%	-7.0%
CCN1C(N(C)CCc2c[nH]c3ccccc23)=NC(c2cccc(C(F)(F)F)c2)C(C(=O)OC)=C1C (stereo not given)	-23.1%[8.59 µM]	?
COC(=O)c1csc(C(=O)c2c[nH]c3ccccc23)n1	-0.5%	-1.7%
COc1ccc(C(=O)NCc2ccc(OCCN(C)C)cc2)cc1OC	-12.5%	-16.9%
CCCCCCCCCCCCCCCCOP(=O)([O-])OCC[N+](C)(C)C	9.2%	-10.1%
O=C(OCc1cn([C@@H]2C[C@H](c3ccccc3)N(CC3CCCCC3)C[C@@H]2O)nn1)c1ccccc1	-21.4%	-29.2%
O=C(NCCCCc1ccccc1)c1cccc(NC(=O)c2ccccc2)c1	-15.8%	-14.2%
CO[C@]1(C)C[C@H]2O[C@]1(C)n1c3ccccc3c3c4c(c5c6ccccc6n2c5c31)C(=O)N(C)C4	-4.9%	-0.3%
C[C@H]1C=CCC(=O)N[C@@H](c2ccc3ccccc3c2)[C@@H](C)C=CCC(=O)N[C@@H]1c1ccc2ccccc2c1	-1.0%[8.59 µM]	20.2%[8.59 µM]
CC/C(=C(/CC)c1ccc(O)cc1)c1ccc(O)cc1	3.55µM*	?
C=C(C[C@@]1(C(=O)OC)C=C[C@@H](C)[C@H](c2ccccc2Br)N1C(=O)C(F)(F)F)c1ccccc1	-4.1%[8.59 µM]	-13.5%[8.59 µM]
Oc1cc(O)c2c(c1)O[C@H](c1ccc(O)c(O)c1)[C@@H](O)C2	-7.9%	8.8%
O=C(NC1CC1)c1ccc(NC(=O)C2CCC2)cc1	19.6%	18.7%
COC(=O)CN1CN(c2ccccc2)C2(CCN(Cc3ccc4ccccc4c3)CC2)C1=O	-1.8%	?
Cc1cccc(CNc2nc(-c3ccoc3)nc3ccccc23)c1	1.9%	-16.9%
Oc1ccc2c3c1O[C@H]1c4c(c5ccccc5n4Cc4ccccc4)C[C@]4(O)[C@H](C2)N(CC2CC2)CC[C@@]314	15.8µM*	11.2µM*
COC(=O)Nc1nc2ccc(Oc3cccc(NC(=O)Nc4cc(C(F)(F)F)ccc4F)c3)cc2[nH]1	-50.3%	?
COC(=O)[C@H](C(C)C)N(Cc1cc(OC)cc(OC)c1)S(=O)(=O)CCl	·	-23.3%
O=C(OCc1cn([C@H]2CN(CC3CCCCC3)[C@@H](c3ccc(Cl)cc3)C[C@H]2O)nn1)c1ccccc1	-35.0%	?
C[C@@H]1CC[C@H]2C(=O)N(Cc3ccc(Cl)cc3)C[C@@H](O)CN2[C@@H]1c1ccc(Br)cc1	-1.6%[8.59 µM]	-14.8%[8.59 µM]
COC(=O)CC=C[C@@H](C)[C@@H](C=NO[C@@H](C)c1cn([C@H](CO)Cc2ccccc2)nn1)NS(=O)(=O)c1ccc(C)cc1	·	-12.7%[8.59 µM]
SMILES	LASV entry inh	MARV entry inh
CCCCN(CC)CCOc1cccc2ccccc12	?	10µM*
Cc1nc2ccc(C(=O)NCC3CCC4(CCN(Cc5cccnc5)CC4)O3)cc2nc1C (stereo not given)	-13.7%	?
Cc1ccc2c(c1)CN(CCNC(=O)c1cc3ccccc3oc1=O)CC(C)O2 (stereo not given)	0.5%	-23.4%
COc1cc(O)c2c(c1)oc(=O)c1c3cc(O)c(O)cc3oc21	?	11.2µM*
CC(C)CC(NC(=O)CN)C(=O)NC(Cc1ccccc1)C(=O)O (stereo not given)	1.2%	12.9%
CC(=O)[C@]12C[C@@H]3CCCN(C(=O)N[C@@H]1c1ccccc1)[C@@H]32	-7.3%[8.59 µM]	0.3%[8.59 µM]
NC[C@H](O)c1ccc(O)c(O)c1	0.5%	28.2µM*
CC(C)NCC(O)c1ccc(O)c(O)c1 (stereo not given)	5.4%	-15.6%
C[C@H]1C[C@@H](C)O[C@@]2(C1)C(=O)Nc1ccccc12	5.3%[8.59 µM]	5.4%[8.59 µM]
Cc1ccc(NC(=O)c2ccnc(N3CCCC3)c2)cc1-c1ccc(C(=O)NCC2CC2)cc1	·	44.9%
CC(C)n1cnc2c(C(=O)N[C@H]3CN4CCC3CC4)cc(Cl)cc21	35.5µM*!	7.08µM*
O=C1Nc2ccccc2C1=C1CCc2cc(O)ccc21	·	-21.1%
CCCCCCCCOC(=O)c1ccccc1C(=O)OCCCCCCCC	-15.3%	-7.7%
OCCOCCN1CCN(Cc2cccc(Oc3ccccc3)c2)CC1	-0.5%	-27.9%
CN(C)CC[C@@H](c1ccccc1)c1ccccn1	-13.2%[17.8 µM]	-2.3%[17.8 µM]
O=C(C=Cc1ccc2c(c1)OCO2)c1ccc(F)cc1	3.1%[8.59 µM]	-9.4%[8.59 µM]
CC(=O)[O][Hg][c]1ccccc1	0.501µM*	?
C[C@@H](C(=O)OC1C[C@H]2CC[C@@H](C1)N2C)c1ccc(Br)cc1 (stereo not given in full)	-16.6%	?
Fc1ccc([C@@H]2CCNC[C@H]2COc2ccc3c(c2)OCO3)cc1	?	5.62µM*
COC(=O)/C=C\c1cc(O)ccc1O	25.1µM*	10µM*
O=C(C[C@H]1C(=O)N(Cc2cccnc2)C[C@@H]1c1ccc(Br)cc1)Nc1ccc(Br)cc1	-27.4%	-23.8%
COc1ccc(/C=C/C(=O)c2cc(O)ccc2O)cc1	0.891µM*	-20.2%
COc1cccc([C@@H]2Oc3ccc(Br)cc3C[C@@H]2OC(=O)N[S+](=O)([O-])c2ccc(C)cc2)c1	2.6%[8.59 µM]	-4.0%[8.59 µM]
C=C(Br)CO[C@@H]1C=C[C@@H](c2ccccc2)O[C@@H]1COC	32.8%[8.59 µM]	8.9%[8.59 µM]
CCCCCCCCCC(=O)O	-5.1%	1.6%
SMILES	LASV entry inh	MARV entry inh
CC[C@H]1[C@@H]2C=C[C@@H]3[C@H]4C/C=C\C(=O)NCCC[C@@H]5NC(=O)C(=C5O)C(=O)CC[C@@H]4C[C@@H]3[C@H]2C[C@H]1C	28.2µM*	14.1µM*
Cc1cc(C(=O)NCc2nc(-c3cccc(NC(=O)c4ccccc4)c3)oc2C)nc(C)n1	11.9%	5.9%
COC(=O)[C@@H]1[C@H](CCc2ccccc2)NC(=O)N(Cc2ccccc2)[C@H]1C	·	-24.5%[8.59 µM]
Oc1cc(O)cc(/C=C/c2ccc(O)c(O)c2)c1	22.4µM*	20µM*!
COC(=O)NC(C=Cc1ccccc1)C(C(C)=O)C(=O)OC (stereo not given)	-11.1%[8.59 µM]	?
CCCCCCCCCC=C[C@@H]1C[C@H]2C=CCO[P@@](=O)(O1)O2	-4.3%	11.6%
CCN1C(=NCc2cc(OC)c(OC)c(OC)c2)NC(c2ccccc2)C(C(=O)OC)=C1C (stereo not given)	-2.9%[8.59 µM]	43.0%[8.59 µM]
O=c1cc(-c2ccccc2Cl)oc2c(NS(=O)(=O)c3cc(Cl)cc(Cl)c3O)ccc(O)c12	10µM*	?

Screening data from PubChem.
